Compound activity from PubChem BioAssay.
ANO1 block: blocks the mouse calcium-activated chloride channel TMEM16A. HEK293 TMEM16A/YFP iodide influx fluorescence, ionomycin. normalized B-score (activity score, 25-100; higher = stronger inhibition) at 10 µM. 310,000 tested, 1.2% active;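 active means ratio plate-corrected score three or more library SD toward inhibition, starting fluorescence score within five deviations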;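 further: score derived from kinetic fluorescence span divided by baseline fluorescence per well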
Target sequence (Q8BHY3 whole entry, looked up): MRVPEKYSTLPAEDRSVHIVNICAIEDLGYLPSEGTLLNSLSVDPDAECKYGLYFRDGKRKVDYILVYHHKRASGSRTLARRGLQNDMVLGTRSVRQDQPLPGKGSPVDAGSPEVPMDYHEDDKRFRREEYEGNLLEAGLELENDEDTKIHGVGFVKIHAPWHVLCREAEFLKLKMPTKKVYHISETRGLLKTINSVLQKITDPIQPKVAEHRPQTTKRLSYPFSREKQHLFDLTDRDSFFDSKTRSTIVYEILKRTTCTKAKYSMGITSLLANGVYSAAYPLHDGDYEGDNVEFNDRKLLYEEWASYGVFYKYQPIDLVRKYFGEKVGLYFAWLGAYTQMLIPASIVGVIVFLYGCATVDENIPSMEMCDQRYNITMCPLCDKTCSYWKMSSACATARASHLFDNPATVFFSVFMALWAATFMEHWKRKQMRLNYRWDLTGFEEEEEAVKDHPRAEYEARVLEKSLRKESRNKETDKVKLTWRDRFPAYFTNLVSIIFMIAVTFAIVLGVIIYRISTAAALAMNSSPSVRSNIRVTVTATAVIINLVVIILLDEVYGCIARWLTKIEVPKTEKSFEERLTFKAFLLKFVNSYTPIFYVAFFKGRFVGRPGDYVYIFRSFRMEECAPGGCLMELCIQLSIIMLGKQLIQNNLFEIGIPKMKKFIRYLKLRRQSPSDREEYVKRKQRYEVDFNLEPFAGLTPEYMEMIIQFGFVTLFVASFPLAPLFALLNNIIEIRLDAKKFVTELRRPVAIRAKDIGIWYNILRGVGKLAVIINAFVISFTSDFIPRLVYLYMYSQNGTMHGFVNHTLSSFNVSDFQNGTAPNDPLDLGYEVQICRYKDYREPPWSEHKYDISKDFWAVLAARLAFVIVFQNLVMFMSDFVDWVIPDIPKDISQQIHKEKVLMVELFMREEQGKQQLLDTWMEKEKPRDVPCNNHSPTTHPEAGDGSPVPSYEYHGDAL
NR3A LBD binder: modulators (binders) of human NR3A ligand-binding domain; NR3A LBD differential scanning fluorimetry, Tm shift; 0% = protein alone, 100% = glycine-bound protein; Tm shift relative to glycine control, % at 25 µM; 340,000 tested, 2.5% active;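 active means melting temperature shift of at least 10% of the positive control shift, at one fixed dose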
TMEM16A act: activates or potentiates the mouse TMEM16A chloride channel. B-score at 10 µM. 340,000 tested, 0.3% active. AID 623877. HEK293 TMEM16A/YFP-H148Q/I152L, iodide quench fluorescence; active compounds read low;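 active means fluorescence-ratio B-score plate-corrected deviation score at least 3 library SD below zero, with starting fluorescence score within 5 deviations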;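 further: channel opened by trigger with iodide after compound preincubation; score built on the fluorescence ratio of max minus min over baseline; more negative score means more quench and so TMEM16A activation or potentiation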
CRFR2-BP ag: CRF-BP/CRF-R2 complex agonism | AID 588473 | HEK293 CRF-R2/CRF-BP, calcium dye fluorescence (FLIPR); percent of saturating CRF peptide response | 350,000 tested, 0.46% active | activation, % at 13.2 µM;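 active means activation of at least 50%, plus an integration ratio under a set limit after plate pattern correction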;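 further: plate controls were neutral control wells without compound for no effect and CRF at EC100 for full effect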
MPTP inh: inhibitors of mitochondrial permeability transition pore; isolated mouse mitochondria, Ca2+ swelling absorbance, 30 min; inhibition, % at 10 µM; 360,000 tested, 1.4% active; AID 602449;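 active means inhibition of 50% or more, scaled per plate between neutral and stimulator controls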;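 further: 0% = DMSO wells given calcium and 100% = 1 mM EGTA wells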
CRFR2-BP antag: blocks CRF-induced signaling of the CRF-BP/CRF-R2 complex; HEK293 CRF-R2/CRF-BP, CRF-induced calcium fluorescence; AID 588475; 350,000 tested, 0.59% active; inhibition, % at 11.8 µM;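 active means inhibition of the ligand-induced calcium signal above about 50% at the single tested concentration, limit read from the data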
Numbers without * were called inactive; i = inactive; · = no result shown. Shown are actives, neighbours in structure and some others; about 5.1% of the full set was active somewhere.

SMILES	ANO1 block	NR3A LBD binder	TMEM16A act	CRFR2-BP ag	MPTP inh	CRFR2-BP antag
Nc1ncc(Br)cc1S(=O)(=O)NCCC(=O)Nc1cccc(Cl)c1	i	23*	i	0	4	-33
Cc1ccc(CN2C(=O)[C@@H]3Cc4c([nH]c5ccccc45)C(C)(C)N3C2=O)cc1	i	1	i	2	2	-19
O=[N+]([O-])c1ccc(N2CCOCC2)cc1NCc1ccccc1	i	2	i	-1	1	64*
Cc1ccc(N/N=C/c2ccncc2)cc1	i	3	i	-7	0	-8
O=C(O)CCc1c(C(=O)O)[nH]c2ccccc12	i	-1	-16*	0	-5	1
COc1ccc2c(c1OC)C(=O)N(c1cccc(C)c1)C2=O	i	7	-4.9*	-2	5	-2
CC(=O)c1ccc(OCCCC(=O)Nc2cc(S(=O)(=O)N(C)C)ccc2C)cc1	i	-12	i	0	-10	6
Cc1c(Cl)cccc1NC(=S)N(CCCN1CCOCC1)Cc1cccs1	i	17*	i	-2	-1	-1
O=C(Nc1ccccc1)OCCOc1ccccc1	i	-11	i	1	-2	11
C=CCOc1ccc(/C=C2\SC(=S)N(C(C(=O)O)c3ccccc3)C2=O)cc1 (configuration not stated)	·	-1	i	-3	5	55*
CCCCN(c1ccc(C(=O)OC)cc1)S(=O)(=O)c1ccccc1	i	0	i	-1	0	63*
CCC1Cc2[nH]c(=S)[nH]c(=O)c2C(c2ccc(Cl)cc2)O1 (configuration not stated)	·	·	·	·	-1	·
CS(=O)(=O)Nc1ccc(C2=NN(C(=O)c3ccco3)C(c3ccccc3)C2)cc1 (configuration not stated)	i	12*	i	0	-1	-15
CC(=O)NC(=S)Nc1ccccc1N1CCCCC1	i	13*	i	-1	0	0
CNC(=O)c1ccsc1NC(=O)CS(=O)(=O)c1ccc(F)cc1	·	·	·	0	0	12
COc1ccc2nc(NC(=O)Nc3ccccc3OC)sc2c1	i	-2	i	-2	1	-12
O=C(N/N=C/c1cccs1)c1c[nH]c2ccccc12	i	14*	i	-3	1	1
O=C(CN(Cc1ccccc1)S(=O)(=O)c1ccccc1)N/N=C/c1ccc([N+](=O)[O-])cc1	i	10*	i	-1	6	-39
CSCCC(NC(=O)c1ccco1)C(=O)NCC(c1ccccc1)N(C)C (configuration not stated)	·	1	i	0	1	-2
CCOC1=C/C(=C/c2c(N)n3nc(-c4ccccc4)sc3nc2=O)C=CC1=O	·	8	i	73*	0	-134
CNC(=S)SCCOc1ccccc1C	i	15*	i	0	2	21
Cc1cc(S(=O)(=O)N(Cc2ccc(F)cc2)CC2CCCO2)ccc1-n1cnnn1 (configuration not stated)	i	2	i	1	0	14
O=C(NNc1ncnc2c1cnn2-c1ccc(F)cc1)c1ccco1	i	4	i	-2	0	68*
COc1cc(NC(=O)CSc2nnnn2Cc2ccccc2)cc(OC)c1	i	1	i	-5	0	3
COC(=O)c1cc(Br)ccc1NC(=O)CSCc1c(C)noc1C	·	5	i	0	0	12
SMILES	ANO1 block	NR3A LBD binder	TMEM16A act	CRFR2-BP ag	MPTP inh	CRFR2-BP antag
COc1ccc2nc(NC(=O)Nc3cccc4ccccc34)sc2c1	i	23*	i	-1	6	-30
O=C(CCC(=O)OCCOc1ccccc1)OCCOc1ccccc1	·	·	·	·	0	·
Cc1ccc(-c2nnc(SCC(=O)N3CCN(c4ccccc4)CC3)o2)cc1	i	1	i	-1	-2	88*
C(=NN=C1c2ccccc2-c2ccccc21)c1c[nH]c2ccccc12	·	17*	i	2	4	8
COc1cccc(-c2c(C(=O)N/N=C/c3ccc(C)o3)nnn2-c2nonc2N)c1	i	3	i	-1	0	-8
OCCCNc1ncnc2[nH]ncc12	·	0	i	1	-1	-2
CC(C)c1ccc(OCc2ccc(C(=O)N3CCN(c4ccccn4)CC3)cc2)cc1	100*	3	i	2	4	9
COc1ccc2cc(C(C)C(=O)O)ccc2c1 (configuration not stated)	i	0	i	-1	·	4
CCOc1ccc(-c2nc(CSCC(=O)NC3CC3)c(C)o2)cc1	i	-2	i	0	0	-1
CCCNC(=O)Cn1c(=O)/c(=C\c2ccc(-c3ccc([N+](=O)[O-])cc3)o2)s/c1=C\C(=O)C(C)(C)C	i	-2	i	356*	5	-443
CCc1nc2ccc(C(=O)Nc3ccc(NC(C)=O)cc3)cn2c1N(C)CCC(C)C	·	·	·	·	-2	·
Fc1ccc(NC(=S)Nc2ccccc2Cl)cc1	i	-3	i	-2	10	6
Cc1ccc(Cc2c(-c3ccc(C#N)cc3)nc3c(C)cc(Br)cn23)cc1	·	·	·	·	-2	·
Fc1ccc(Nc2nc(-c3cccnc3)cs2)cc1	i	-3	i	-1	3	1
Cc1ccc(C(=O)NC(=S)NNC(=O)c2cccc([N+](=O)[O-])c2)cc1	i	-5	i	79*	6	21
O=C(N=Nc1c(O)[nH]c2ccc(Br)cc12)c1cc(-c2cccs2)nc2ccccc12	·	-3	i	0	6	4
O=C(Nc1ccc(NC(=O)c2ccco2)cc1)c1ccc2c(c1)OCCO2	i	10*	i	1	3	-37
Cc1ccccc1OCCC(=O)OCC(=O)Nc1ccc(C)c(S(=O)(=O)N2CCCCC2)c1	·	·	·	-2	0	-6
CCN(CC)C1Oc2cc3c(cc2C(c2cc(OC)c(O)c(OC)c2)C1C)OCO3 (configuration not stated)	·	0	i	1	1	-40
COc1ccc2c(c1)cc(C(=O)N[C@@H](CCSC)C(=O)N1CCC(C(=O)O)CC1)n2C	i	0	i	0	0	-10
